From PubChem
In the library only some 9.4% were active in any assay of this set; here they are far more common.
FLuc modulator: counter-screen for miR-21 project: firefly luciferase inhibitors or activators. P08659. purified FLuc, Km substrates, luminescence inhibition. Potency, µM (doses to about 57.5 µM), for the others: at the top dose activity change, negative = inhibition, hits mostly inhibitors. hit rate 6.9% among 360,000;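 note: plate controls were vehicle for no effect and reference inhibitor for full effect; nearly all actives have a fitted effect of over 55% in size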
Target sequence (P08659 whole entry, looked up): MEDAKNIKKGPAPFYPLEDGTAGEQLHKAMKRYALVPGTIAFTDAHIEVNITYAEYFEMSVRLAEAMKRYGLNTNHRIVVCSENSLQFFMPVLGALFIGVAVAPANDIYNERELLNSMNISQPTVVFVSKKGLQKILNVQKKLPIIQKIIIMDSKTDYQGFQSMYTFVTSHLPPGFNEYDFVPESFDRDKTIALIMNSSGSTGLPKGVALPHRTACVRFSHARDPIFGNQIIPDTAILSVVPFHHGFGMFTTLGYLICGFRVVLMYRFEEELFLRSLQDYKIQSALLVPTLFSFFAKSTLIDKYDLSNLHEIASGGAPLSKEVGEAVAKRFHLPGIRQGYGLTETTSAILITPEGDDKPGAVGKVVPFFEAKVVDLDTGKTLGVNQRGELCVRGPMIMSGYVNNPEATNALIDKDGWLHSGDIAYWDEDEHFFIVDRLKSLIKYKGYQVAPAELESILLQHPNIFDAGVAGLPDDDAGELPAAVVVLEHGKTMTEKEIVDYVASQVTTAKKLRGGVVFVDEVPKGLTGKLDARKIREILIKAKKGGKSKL
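Biochemical qHTS of compounds, final roughly 60 µM downward over six points, against 10 nM purified firefly luciferase using Km concentrations of substrates (10 uM D-luciferin, 10 uM ATP) in Tris acetate pH 7.5 buffer; luminescence output.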
SMN2 splice enh: enhancers of SMN2 splice variant expression; Potency, µM (doses to about 46.1 µM), inactives show at the top dose activity change, positive = activation, actives largely listed as activators; HEK293 SMN2-luciferase splicing reporter, luminescence, 30-36 h; hit rate 2.8% among 210,000; note: % of control where 0% means no effect; nearly all actives have a fitted effect of over 55% in size
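HEK293 cells carry an SMN2 […]–luciferase reporter in which exon 7 inclusion puts luciferase in frame. Cells were plated 10-12 h before compound addition, then incubated 30-36 h at 37C. ONE-Glo luminescence was read; sodium butyrate at 4.5 mM final served as control.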
ELG1 genotox: inducers of genotoxicity in HEK293T ELG1-luciferase cells. AID 504466. hit rate 1.3% among 330,000. HEK293T ELG1-luciferase reporter, luminescence, 16 h. Potency, µM (doses to about 46 µM), without a hit: at the highest dose activity change, positive = activation, actives largely listed as activators; note: % of control where 0% means no effect; nearly all actives have a fitted effect of over 60% in size
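HEK293T cells expressing luciferase-tagged ELG1 were exposed to compound or DMSO vehicle for 16 hr at 37 °C and 5% CO2. Luciferase activity was then measured with ONE-Glo after 30 min at room temperature.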
Rab9 prom act: activators of Rab9 promoter. Huh7 Rab9 promoter-luciferase reporter, luminescence, 24 h. Potency, µM (highest dose often 9.22 µM), for the others: at the top dose activation, negative = inhibition, hits mostly activators. hit rate 2.8% among 320,000. AID 485297; note: % of control where 0% means no effect; nearly all actives have a fitted effect of over 60% in size
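Huh7 cells stably carrying Rab9 promoter–luciferase reporter, plated 1500 cells/well, compound added after 2 h and incubated 24 h at 37 °C; luciferase luminescence then read after 10 min with detection reagent.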
NPC1 prom act: activates the NPC1 promoter; Huh7 NPC1 promoter luciferase reporter, 24 h; Potency, µM (top dose mostly 9.22 µM), for inactives: at the top dose activation, hits mostly activators; hit rate 2.4% among 320,000; note: % of control where 0% means no effect; nearly all actives have a fitted effect of over 60% in size
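Luminescence read-out of NPC1 promoter-driven luciferase in stably transfected Huh7 cells; compounds delivered in DMSO and left 24 h at 37C, 5% CO2, qHTS titration format.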
ELG1 DNA repair: ELG1-dependent DNA repair inhibition; HEK293T ELG1-luciferase reporter, luminescence, 16 h; DNA damage induced by 5-fluorouridine; Potency, µM (top dose mostly 46.1 µM), inactives show top-dose activity change, negative = inhibition, usual class: inhibitors; hit rate 2.3% among 330,000; AID 504467; note: % is set by controls: 0 for no effect and ±100 for the full control effect; nearly all actives have a fitted effect of over 55% in size
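Cells (2,000 per well) received 5-fluorouridine plus test compound or DMSO and were incubated 16 hr at 37 °C, 5% CO2. Luciferase activity was read by luminescence 30 min after ONE-Glo addition; signal suppression marked inhibition of damage-induced ELG1 function.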
Starred values were filed as active, the others as inactive; ? = inconclusive; / = no result shown; [ ] = another dose, or the depositor's remark. Calls come from the whole dose curve; as a rule, active = well fitted curve in the direction sought with a large enough effect; inconclusive = small, poorly fitted or top-dose-only effect, or another doubt; inactive = no such curve, though single readings can be large; an effect the other way counts as inactive or inconclusive. Potency is the fitted concentration of half-maximal effect.

SMILES	FLuc modulator	SMN2 splice enh	ELG1 genotox	Rab9 prom act	NPC1 prom act	ELG1 DNA repair
COc1ccccc1CN(Cc1nc2ccccc2c(=O)[nH]1)S(=O)(=O)c1ccc(C)cc1	0.1%	-4.6%	-16.9%	-2.2%	-0.3%	23.1µM*
O=C(Nc1ccon1)c1ccc(N2CCCCC2)c([N+](=O)[O-])c1	12µM*	14.1µM*	15.8%	2µM*	2.82µM*	?
CC(C)C(=O)Nc1ccc(NC(=O)c2cc3ccccc3o2)cc1	?	?	?	2.7%[1.84 µM]	22.4%	?
Cc1ccc(NC(=O)CNc2ccc(Cl)c(Cl)c2)cc1S(=O)(=O)N(C)C	1.3%	-87.0%	1.2%	-19.0%	-8.3%	-19.4%
COc1cc(-c2nc(-c3ccc(NC(=O)c4ccc5c(c4)OCO5)cc3)no2)cc(OC)c1OC	?	73.3%	13µM*	-0.6%	1.9%	?
O=C(Nc1ccc(Cl)cc1)N1CC=CCC1	16.9µM*	-10.2%	21.9%	?	?	?
COc1cccc(-c2nc(NC3CCCC3)c3ccccc3n2)c1O	-9.6%	/	-6.6%	-3.0%	-0.6%	23.1µM*
Oc1ccc(/C=N/Nc2nccnc2Cl)c(O)c1	23.9µM*	-31.7%	?	-11.1%	0.6%	?
O=C(Nc1ccccc1)N1CCCC2(CCN(C(=O)c3cccc(F)c3)CC2)C1	/	-5.9%	/	/	/	/
Nc1nc(C(=O)O)c(N=Nc2ccccc2)c(=O)[nH]1	/	-8.5%[9.22 µM]	/	/	/	/
COC(=O)c1ccccc1NC(=O)CCC(=O)N1CC(C)Sc2ccccc21 (stereo not given)	-4.3%	/	/	/	/	/
CCOC(=O)c1c(C)[nH]c(C)c1S(=O)(=O)N1CCC(C(=O)Nc2ccc(F)cc2F)CC1	-7.9%	/	/	/	/	/
Cc1cccc(-c2nnc(NC(=O)c3ccco3)s2)c1	10.7µM*	/	20.6µM*	3.16µM*	2.82µM*	?
CN(C(=O)CSc1nc2ccccc2o1)C1CCCCC1	7.57µM*	/	?	2.82µM*	2.24µM*	?
CNc1ccc(/C=C2\CSc3ccccc3C2=O)cc1[N+](=O)[O-]	0.757µM*	-50.7%	?	14.0%	10.3%	?
O=S(=O)(Nc1cccc(-c2cn3c(n2)SCC3)c1)c1ccc(F)cc1F	-5.1%	/	-3.9%	4.8%	-1.4%	0.0%
COc1ccc(NC(=O)c2cnn(-c3ccccc3)c2C)cc1OC	10.7µM*	/	?	?	2.82µM*	?
COc1cc(CN2CCN(C(=O)c3ccc(-c4ccccc4)cc3)CC2)cc(OC)c1OC	21.3µM*	/	?	12.4%	5.9%	?
CCCCC[n+]1ccn(C2=C([O-])c3ccccc3C(=O)/C2=N\S(=O)(=O)c2ccccc2)c1	-7.1%	/	3.7%	11.3%	4.5%	?
CC(=O)Cc1nsc(NC(=O)c2ccc(-c3ccc(Cl)c(Cl)c3)o2)n1	10.7µM*	3.0%	-3.1%	-2.2%	-1.0%	5.1%
O=C(O)c1ccc(-n2ncc3c2/C(=C/c2cccc([N+](=O)[O-])c2)CC3)cc1	10.7µM*	/	15.0%	2.82µM*	1.58µM*	?
COc1ccccc1CNC(=O)c1cc2cc(C)ccc2n1C	1.3%	/	/	/	/	/
CCc1nnc(SCC(=O)Nc2ccc(Cl)cc2F)c2cc3occc3n12	1.5%	/	/	/	/	/
COc1cccc(-c2ccc(-c3noc(-c4cccs4)n3)c(OC)n2)c1	10.7µM*	/	?	26.2%	21.3%	?
CN(C)/C=N/c1cnc(C(=O)c2ccc(Cl)cc2)n1C	10.7µM*	11.2µM*	6.31µM*	1.78µM*	1.78µM*	?
CNC(=O)c1cc2cc(OC)ccc2oc1=O	-6.9%	-7.9%	3.2%	15.5%	-0.8%	1.2%
COc1ccc(-c2nc3c(-c4ccccc4)cnn3cc2C)cc1F	-16.0%	/	6.5%	21.0%	10.6%	15.2%
CCOC(=O)c1sc(Nc2ccccc2Cl)nc1C	15.1µM*	/	?	?	?	?
